Bioassay records deposited in PubChem by National Center for Advancing Translational Sciences (NCATS).
Six1-Eya2 inh – inhibitors of human Six1/Eya2 interaction. 360,000 compounds, 0.56% hits. AlphaScreen GST-Six1/His-Eya2 binding, biochemical; stronger effect = lower value. Q15475+O00167. activity change, % (concentration not given with the values); in the data active = activity change below about -65%; inconclusive = mostly about -30% to -63%; also: % is scaled to controls: 0 for no effect and ±100 for the full control effect
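Six1/Eya2 binding was read as AlphaScreen signal after compounds were pinned into GST-Six1 plus His-tagged Eya2 (5X stock 250/500 nM) in pH 8.0 Tris/NaCl/TCEP buffer, beads added, then incubated 1 h, 37 C, dark.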
BAZ2B block – blocks human BAZ2B; AlphaScreen BAZ2B-H3K14Ac peptide displacement; Potency, µM (top dose mostly 114 µM), inactives show at the top dose activity change, negative = inhibition, actives largely listed as inhibitors; 360,000 compounds, 4.4% hits; AID 504333; also: potency is read from the fitted curve at half-maximal effect; % is scaled to controls: 0 for no effect and ±100 for the full control effect; nearly all actives have a fitted effect of over 60% in size
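Protein-peptide AlphaScreen: BAZ2B 50 nM, b-H3K14Ac 50 nM, 1x PBS pH 7.4 + 0.01% Tween-20. Preincubation 30 min RT; cpd 30 min RT (top 110 uM); beads 20 min RT, light-protected.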
JMJD2A Tudor inh – inhibitors of human JMJD2A Tudor domain | O75164 | AlphaScreen JMJD2A-Tudor / H3K4me3 peptide binding | AID 504339 | Potency, µM (highest dose often 114 µM), inactives show top-dose activity change, negative = inhibition, usual class: inhibitors | 390,000 compounds, 4.4% hits; also: potency is read from the fitted curve at half-maximal effect; % is scaled to controls: 0 for no effect and ±100 for the full control effect; nearly all actives have a fitted effect of over 50% in size
CtBP-E1A inh – CtBP/E1A binding inhibition. AlphaScreen GST-E1A/His-CtBP binding, 1536-well; stronger effect = lower value. activity change, % (concentration not given with the values). 340,000 compounds, 0.49% hits; in the data active = activity change below about -65%; inconclusive = mostly about -30% to -63%; also: % is scaled to controls: 0 for no effect and ±100 for the full control effect
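AlphaScreen with 125 nM GST-E1A and 125 nM His-CtBP (5X stocks) in Tris pH 8.0, 300 mM NaCl, BSA, Tween 20, TCEP. Compounds preincubated 2 h at 37 deg C, then glutathione donor/nickel acceptor beads added for 1 h at 37 deg C in dark.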
HP1b chromo inh – blocks HP1-beta chromodomain binding to methylated histone tails; P83916; AlphaScreen HP1-beta / biotin-H3K9me3 peptide binding; Potency, µM (highest dose often 114 µM), without a hit: at the top dose activity change, negative = inhibition, actives largely listed as inhibitors; 390,000 compounds, 0.56% hits; AID 540317; also: potency is read from the fitted curve at half-maximal effect; nearly all actives have a fitted effect of over 70% in size
Target sequence (P83916 whole entry, looked up): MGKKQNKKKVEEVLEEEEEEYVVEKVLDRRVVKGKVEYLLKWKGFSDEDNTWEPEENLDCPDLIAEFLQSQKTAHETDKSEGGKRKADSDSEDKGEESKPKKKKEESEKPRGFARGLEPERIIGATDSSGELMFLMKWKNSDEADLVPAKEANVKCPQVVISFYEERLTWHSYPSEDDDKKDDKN
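Compound inhibition of the preformed complex between 50 nM HP1-beta and 50 nM biotinylated H3K9me3 peptide was read by AlphaScreen. Buffer was PBS pH 7.4 with 0.01% Tween-20. Incubations ran 30 min at room temperature, with 10 ug/mL donor/acceptor beads.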
G9a block – blocks human histone lysine methyltransferase G9a | Q96KQ7 | G9a H3K9 monomethylation, AlphaScreen, 2 h | Potency, µM (titrated, usually from 102 µM), inactives show at the top dose activity, negative = inhibition, actives largely listed as inhibitors | 350,000 compounds, 8.8% hits | AID 504332; also: potency is read from the fitted curve at half-maximal effect; % is scaled to controls: 0 for no effect and ±100 for the full control effect; nearly all actives have a fitted effect of over 75% in size
Target sequence (Q96KQ7 913-1193 limits assumed): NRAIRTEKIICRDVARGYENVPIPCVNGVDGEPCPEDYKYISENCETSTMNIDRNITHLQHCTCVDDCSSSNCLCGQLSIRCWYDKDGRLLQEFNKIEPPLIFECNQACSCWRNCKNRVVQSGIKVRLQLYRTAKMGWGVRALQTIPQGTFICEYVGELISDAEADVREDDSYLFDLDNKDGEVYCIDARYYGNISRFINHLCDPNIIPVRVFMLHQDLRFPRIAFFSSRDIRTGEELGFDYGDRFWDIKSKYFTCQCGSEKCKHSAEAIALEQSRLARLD
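Signal arises when biotinylated H3K9 peptide, once monomethylated, bridges streptavidin donor and antibody-captured acceptor beads. Enzyme at 20 nM was preincubated 15 min with test compounds; peptide 500 nM and SAM 20 uM then reacted for 2 h.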
* marks the source's active call; other numbers are inactive results; [ ] = remark or other dose. An excerpt weighted towards active compounds, which were near 10% of everything screened. Unless noted, calls follow the shape of the dose curve; as a rule, active = well fitted inhibition curve with a large enough effect; inconclusive = small, poorly fitted or top-dose-only effect; inactive = no such curve, though single readings can be large or run the other way.

For Cc1cc(C)c(NC(=O)CN(C)CC(=O)Nc2cccc(S(=O)(=O)N(C)c3ccccc3)c2)c(C)c1 the results were Six1-Eya2 inh 2.1, JMJD2A Tudor inh 7.08µM*, CtBP-E1A inh -5.1 and HP1b chromo inh inconclusive.
For O=C(Nc1ccccc1C(F)(F)F)C1CCN(S(=O)(=O)Cc2ccccc2)CC1 the results were BAZ2B block -7.0%, JMJD2A Tudor inh -19.9%, HP1b chromo inh -2.2% and G9a block -39.6%[59 µM].
`Cc1cc(C(=O)N/N=C/c2cc(Cl)cc([N+](=O)[O-])c2O)n[nH]1` gave Six1-Eya2 inh inconclusive, BAZ2B block 50.1µM*, JMJD2A Tudor inh inconclusive, CtBP-E1A inh -80.9* and HP1b chromo inh 26.8%.
For Oc1ccc(/C=N/Nc2nc(N3CCCC3)nc(N3CCCC3)n2)cc1O the results were Six1-Eya2 inh -0.8, BAZ2B block -22.1%, JMJD2A Tudor inh inconclusive, CtBP-E1A inh 10.7, HP1b chromo inh 9.5% and G9a block 10µM*.
Screening CCn1c(=O)c(C(=O)Nn2c(C)nc3ccccc3c2=O)c(O)c2ccccc21 returned Six1-Eya2 inh -16.4, BAZ2B block 50.1µM*, JMJD2A Tudor inh -9.0%, CtBP-E1A inh -1.5, HP1b chromo inh 36.6% and G9a block 9.9%[59 µM].
Clc1ccc(-n2ncc3c(NCCCn4ccnc4)ncnc32)cc1 was read as Six1-Eya2 inh -0.6, BAZ2B block -33.4%, JMJD2A Tudor inh -24.3%, CtBP-E1A inh -4.3, HP1b chromo inh 17.2% and G9a block 25.1µM*.
Screening CCOc1ccc(CC(=O)NCc2ccc3c(c2)CCN3C(=O)c2ccccc2)cc1OCC returned BAZ2B block -13.5%, JMJD2A Tudor inh -25.0%, HP1b chromo inh 8.8% and G9a block -3.4%[59 µM].
For COc1ccc(C2=NNC(c3ccco3)=Nc3ccc(F)cc32)cc1 the results were Six1-Eya2 inh -4.0, BAZ2B block inconclusive, JMJD2A Tudor inh -27.8%, CtBP-E1A inh -0.1, HP1b chromo inh -16.5% and G9a block 44.7µM*.
Screening O=C1c2ccccc2NC2(CCCC2)N1O returned Six1-Eya2 inh 0.1, BAZ2B block -28.8%, JMJD2A Tudor inh -13.0%, CtBP-E1A inh -1.8, HP1b chromo inh 24.1% and G9a block 35.5µM*.
For CC(C)Oc1ccccc1C1CC(=O)Nc2cc3c(cc21)OCCO3 (stereo not given) the results were Six1-Eya2 inh -16.0, BAZ2B block 50.1µM*, JMJD2A Tudor inh inconclusive, CtBP-E1A inh -20.0, HP1b chromo inh -11.3% and G9a block -8.8%[59 µM].
`Nc1ccc2c(c1)C(=O)c1ccccc1-2` gave Six1-Eya2 inh -23.6, JMJD2A Tudor inh inconclusive, CtBP-E1A inh -9.9 and HP1b chromo inh inconclusive.
`Cc1ccc(-c2nsc(SCC(=O)NCc3ccc4c(c3)OCO4)n2)cc1` gave Six1-Eya2 inh -1.7, BAZ2B block 7.2%, JMJD2A Tudor inh -1.3%, CtBP-E1A inh 8.0, HP1b chromo inh 33.7% and G9a block 22.9%.
For CCOC(=O)CNC(=O)CSc1nnc(-c2ccccc2)c(-c2ccccc2)n1 the results were Six1-Eya2 inh -13.5, BAZ2B block -29.9%, JMJD2A Tudor inh -8.1%, CtBP-E1A inh -1.8, HP1b chromo inh 24.4% and G9a block 8.1%.
Screening Cc1cccc(-c2c3c(=O)n(C)c(=O)n(C)c3cn2CCO)c1 returned Six1-Eya2 inh -12.0, BAZ2B block 7.9%, JMJD2A Tudor inh -15.6%, CtBP-E1A inh 3.5, HP1b chromo inh 47.8% and G9a block 22.4µM*.
For CCOCCCNC(=O)C(c1ccccc1)N(Cc1ccc2c(c1)OCO2)C(=O)c1ccc(NC(C)=O)cc1 (stereo not given) the results were BAZ2B block -2.3%, JMJD2A Tudor inh -12.3%, HP1b chromo inh 15.7% and G9a block 12.3%[59 µM].
`Cc1ccc(N2CCN(c3ccc(C)cc3)C2c2cccnc2)cc1` gave Six1-Eya2 inh inconclusive, BAZ2B block 35.5µM*, JMJD2A Tudor inh 39.8µM*, CtBP-E1A inh inconclusive, HP1b chromo inh inconclusive and G9a block -20.1%[12.7 µM].
COc1ccc(CNC(=O)C(C)Sc2ccc(S(=O)(=O)N3CCOCC3)cn2)cc1 (stereo not given) was read as Six1-Eya2 inh -2.7, BAZ2B block -2.6%, JMJD2A Tudor inh 2.7%, CtBP-E1A inh 4.0, HP1b chromo inh 40.0% and G9a block 31.6µM*.
Screening CCOc1ccc(CCNC(=O)c2cnc3sc(N4CCCCC4)nn3c2=O)cc1 returned BAZ2B block 2.3%, JMJD2A Tudor inh 4.5%, HP1b chromo inh 21.7% and G9a block -1.5%[59 µM].
For CCOc1cc2[nH]c(=S)n(Cc3ccc(C(=O)NCCCN4CCOCC4)cc3)c(=O)c2cc1OCC the results were Six1-Eya2 inh -1.1, BAZ2B block -15.4%, JMJD2A Tudor inh -32.4%, CtBP-E1A inh 0.3, HP1b chromo inh 62.7% and G9a block 25.1µM*.
For CCOc1ccccc1CNC(=O)C1CCN(S(=O)(=O)c2c(C)noc2/C=C/c2ccc(C)cc2)CC1 the results were BAZ2B block -5.8%, JMJD2A Tudor inh -22.4%, HP1b chromo inh 23.2%[57 µM] and G9a block 13.3%[59 µM].
CCCNc1cc(=S)nc(N)[nH]1 was read as Six1-Eya2 inh -10.7, BAZ2B block -29.6%, JMJD2A Tudor inh 22.4µM*, CtBP-E1A inh -21.8, HP1b chromo inh inconclusive and G9a block 0.631µM*.
Cc1cc(C)c(NC(=O)CCn2c(=O)c3cccn3c3cccnc32)c(C)c1 was read as BAZ2B block -0.7%, JMJD2A Tudor inh 6.2%, HP1b chromo inh 55.6% and G9a block 1.8%[59 µM].
`CC(=O)c1ccc(N2CCN(C(=O)CS(=O)(=O)c3cccc4nsnc34)CC2)cc1` gave BAZ2B block -3.0%, JMJD2A Tudor inh -18.1%, HP1b chromo inh 14.3%[57 µM] and G9a block -1.8%[59 µM].
For CCOc1ccc(CCNC(=O)CSC(=S)N2CCCC2)cc1OCC the results were Six1-Eya2 inh -1.2, BAZ2B block 6.6%, JMJD2A Tudor inh inconclusive, CtBP-E1A inh 5.7, HP1b chromo inh -4.6% and G9a block 39.8µM*.
CCOc1cc(/C=C(\C#N)C(=O)Nc2cccc(C(=O)O)c2)ccc1OCc1ccccc1Cl was read as Six1-Eya2 inh 8.1, BAZ2B block 50.1µM*, JMJD2A Tudor inh 56.2µM*, CtBP-E1A inh inconclusive, HP1b chromo inh -24.6% and G9a block 50.1µM*.
Cc1ccc(C)c(NC(=O)Cn2cc(C(=O)c3ccncc3)c(=O)c3cc(F)ccc32)c1 was read as BAZ2B block -18.3%, JMJD2A Tudor inh -8.0%, HP1b chromo inh 20.2%[57 µM] and G9a block -2.3%[59 µM].
For CCn1c(SCC(=O)N2CCCC2)nc2ccccc21 the results were Six1-Eya2 inh -1.1, JMJD2A Tudor inh 5.1%, CtBP-E1A inh 8.6, HP1b chromo inh 31.8% and G9a block 4.2%.
